Among the data in PubChem BioAssay AID588689 (Southern Research Specialized Biocontainment Screening …, 2011) are inhibition values, retold here.

The target in this assay is Genome polyprotein (Dengue virus type 2 (strain 16681-PDK53)) (UniProt P29991). The assay can be described thus: flavivirus cap methylation enzyme inhibition – biochemical, confirmation dose response, primary screen (AID 588689). The settings on record: Dengue-2 NS5 methyltransferase capping enzyme assay, at 25 µM, stronger effect = higher value.
[1] abbreviates: measured here: pilot screen replicate inhibition.

Screen size: about 340,000 compounds; about 1,000 (0.29%) were called active. Cut-off read from the data, not from the text of the source: inconclusive = inhibition above about 29% without an active follow-up result; inactive = below that. The list is a sample of the results. Measured potencies and affinities stand elsewhere.

For `O=C1NC2=C(C(=O)CCC2)C(c2ccc3ncccc3c2)N1` (stereo unspecified), the inhibition is 0% (inactive).

Regarding `C[C@H](CO)N1C[C@H](C)[C@@H](CN(C)C(=O)Nc2cc(F)ccc2F)Oc2ncc(-c3cccc(F)c3)cc2C1=O`, the inhibition was 0.58% (inactive).

Take `O=C1C=C(c2ccc(C(=O)O)cc2)C[C@@H](c2ccc3c(c2)OCO3)C1`: the inhibition was 0.83% (inactive).

On to `O=C(Cn1c(C(F)(F)F)nc2ccccc21)Nc1ccccc1N1CCOCC1`, for which the inhibition is 0.69% (inactive).

As to `Cc1cc(-c2ccco2)n(CC(=O)NCCCc2ccccc2)n1`, the inhibition was -4.87% (inactive).

For the compound `N#Cc1c(-c2ccccc2)nc(SCc2cccc(Cl)c2)[nH]c1=O`, the inhibition is 19.5% (inactive).

Take `COC(=O)c1cccc(CSc2nc(-c3ccccc3)c(C#N)c(=O)[nH]2)c1`: the inhibition is 11.1% (inactive).

As for `O=C(CCC(=O)N1CCCC(Nc2ccccc2)C1)c1ccc(F)cc1` (stereo unspecified), the inhibition is 2.72% (inactive).

As to `COCCOC(=O)c1sc2nc[nH]c(=O)c2c1C`, the inhibition is -12.3% (inactive).

For `Cc1ccc(S(=O)(=O)N2CCN(Cc3cccnc3)CC2)cc1`, the inhibition is 2.57% (inactive).

Turning to `CC(=O)Nc1ccc(S(=O)(=O)N(C)CC(=O)OC(C)C(=O)NC2CCCCC2)cc1` (stereo unspecified), the inhibition was -5.07% (inactive).

For the compound `Cc1[nH]n(-c2ccccc2)c(=O)c1C(C[N+](=O)[O-])c1ccccc1Cl` (stereo unspecified), the inhibition is -8.87% (inactive).

Regarding `COc1ccccc1N=Nc1c(C)[nH]n(-c2ccccc2)c1=O`, the inhibition is 1.98% (inactive). The inhibition under setting [1] is -4.55%.

On to `Cc1[nH][nH]c(=O)c1C(c1ccccc1[N+](=O)[O-])C(C#N)C#N` (stereo unspecified), for which the inhibition was -2.95% (inactive).

Consider `Cc1[nH][nH]c(=O)c1[C@@H](c1ccccc1[N+](=O)[O-])C(C#N)C#N`, for which the inhibition is 14.4% (inactive).

Regarding `Cc1c(C(c2cccc([N+](=O)[O-])c2O)c2c(C)n(C)n(-c3ccccc3)c2=O)c(=O)n(-c2ccccc2)n1C`, the inhibition was -5.62% (inactive).

In the case of `COc1cccc(C(C[N+](=O)[O-])c2c(C)[nH]n(-c3ccccc3)c2=O)c1` (stereo unspecified), the inhibition was 8.91% (inactive).

In the case of `S=C(Nc1ccccc1Cl)NC1CCCCCC1`, the inhibition is -2.33% (inactive).

For the compound `Cc1nnc(SCC(=O)Nc2nsc(-c3ccc(Cl)cc3)n2)s1`, the inhibition was 2.61% (inactive).

As to `CCOc1ccc(S(=O)(=O)N2CCN(S(=O)(=O)c3ccc(C(C)=O)cc3)CC2)cc1`, the inhibition is -2.49% (inactive).

`CC1CN(CCc2ccccc2)C(C)C/C1=N/O` (stereo unspecified): the inhibition is -3.09% (inactive).

As to `Cc1c(Cl)cccc1NC(=S)N(Cc1cccnc1)Cc1ccccc1Cl`, the inhibition is -4.52% (inactive).

For the compound `O=C(NCCS(=O)(=O)NCc1cccs1)c1ccccc1`, the inhibition was 0% (inactive).

Consider `COc1ccc(C(=O)c2ccccc2C(=O)c2ccccc2)cc1`, for which the inhibition was -0.81% (inactive).

Regarding `Cc1cc(/C=C2/C(=O)NN(c3ccccc3)C2=O)c(C)n1-c1ccc(O)cc1`, the inhibition is 5.82% (inactive).

Turning to `COC(=O)C1=C(C)NC(=O)/C1=C\c1cc(C)n(-c2ccccc2F)c1C`, the inhibition is 5.5% (inactive).

On to `Cc1cc(/C=C2/C(=O)NN(c3ccccc3)C2=O)c(C)n1-c1cccc(O)c1`, for which the inhibition was 6.37% (inactive).

As for `COC(=O)C1=C(C)NC(=O)/C1=C\c1cc(C)n(-c2ccccc2)c1C`, the inhibition is 5.15% (inactive).

Take `Cc1nc(SCC(=O)N2CC(=O)Nc3ccccc32)nc(C)c1C`: the inhibition is 2.34% (inactive).

Consider `Cc1ccc(CS(=O)Cc2ccc(C(=O)NCc3ccc4c(c3)OCO4)o2)cc1` (stereo unspecified), for which the inhibition is -13.8% (inactive).

Consider `CC1CC(C)CN(S(=O)(=O)c2cccc(C(=O)N3CCN(c4ccc(F)cc4)CC3)c2)C1` (stereo unspecified), for which the inhibition was -0.73% (inactive).

With `CC(C)NC(=O)C1CCN(C(=O)N(C)C)CC1`, the inhibition is 0.71% (inactive).

As to `O=C(O)c1ccc(NC(=S)NC(=O)c2ccc(-c3ccc(Br)cc3)o2)cc1`, the inhibition is -8.03% (inactive).

With `Cc1c(NC(=S)NC(=O)c2ccc(-c3ccc(Cl)cc3)o2)cccc1C(=O)O`, the inhibition was 8.19% (inactive).

With `O=Nc1c(-c2ccccc2)n(O)[n+]([O-])c1-c1ccccc1`, the inhibition was -16.7% (inactive).

On to `COc1cccc(CN2CC(C(=O)NCCN3CCOC3=O)CCC2=O)c1` (stereo unspecified), for which the inhibition was -9.76% (inactive).

With `COC(=O)C1=CN(c2ccc(OC)cc2)C=C(C(=O)OC)C1c1ccc([N+](=O)[O-])cc1`, the inhibition is -9.75% (inactive).

For the compound `Cc1ccc(Cn2nnc(C(=O)Nc3cccc(C)c3C)c2N)cc1`, the inhibition is -0.68% (inactive).

Consider `Cc1cccc(S(=O)(=O)Nc2ccc(-n3c(C)nc4ccccc4c3=O)cc2)c1`, for which the inhibition is -5.8% (inactive).

As for `CSc1nc(Cl)c(Cc2ccc(OC(C)C)cc2)c(N(C)C)n1`, the inhibition is -2.55% (inactive).

As for `C=CCOc1ccc(S(C)(=O)=O)cc1`, the inhibition was 1.32% (inactive).

For `C=CCOc1ccc(Oc2cc(C)nc(SC)n2)nn1`, the inhibition is -6.11% (inactive).

For `COc1nc(SC)nc(Cl)c1Cc1ccc(OC(C)C)cc1`, the inhibition was -6.55% (inactive).

For the compound `CSc1nc(O)c(C(c2ccccc2)c2c(O)nc(SC)[nH]c2=O)c(=O)[nH]1`, the inhibition was -1.55% (inactive).

For `CSc1nc(O)c(C(c2ccc(C)cc2)c2c(O)nc(SC)[nH]c2=O)c(=O)[nH]1`, the inhibition was 5.27% (inactive). Moreover, the inhibition under setting [1] was 4.26%.

In the case of `CN1CCN(C(=O)/C(=C/c2cn(S(=O)(=O)N(C)C)c3ccccc23)NC(=O)c2ccccc2F)CC1`, the inhibition is -5.9% (inactive).

With `CCC(C(=O)Nc1cccnc1)n1c(=O)[nH]c2ccccc2c1=O` (stereo unspecified), the inhibition is -5.9% (inactive).

As to `Cc1ccc(NC(=O)C2CCCN(C(=O)Nc3ccc(F)cc3)C2)cc1` (stereo unspecified), the inhibition is -4.13% (inactive).

In the case of `Cc1cc(=O)[nH]c(-c2cccs2)n1`, the inhibition was 10.8% (inactive).

On to `CC[C@H](C)Cc1cn([C@@H](CCCN=C(NC(=O)OC(C)(C)C)NC(=O)OC(C)(C)C)C(=O)NCCCCCCCCCCC(=O)N2CCN(C(=O)OC(C)(C)C)CC2)nn1`, for which the inhibition is -0.83% (inactive).

Take `Cc1csc(N(C(=O)c2cccc(S(=O)(=O)N(C)C)c2)c2ccccc2)n1`: the inhibition is -1.38% (inactive).

As to `CCC(C(=O)OCC(=O)Nc1ccc2[nH]c(=O)[nH]c2c1)c1ccccc1` (stereo unspecified), the inhibition is 2.16% (inactive).

On to `COc1ccc(N(CC(=O)NCCSCc2ccco2)S(=O)(=O)c2ccccc2)cc1`, for which the inhibition was -3.68% (inactive).

Regarding `Fc1cccc(/C=N/Nc2nccnc2Cl)c1`, the inhibition is -2.31% (inactive).

As for `Cc1ccc([C@@H]2CC=C(C(=O)O)[C@H](c3ccccc3)N2S(=O)(=O)c2ccccc2C)cc1`, the inhibition was 11.1% (inactive).

Regarding `Cc1ccccc1S(=O)(=O)N1[C@@H](c2ccc(Cl)cc2)C(C(=O)O)=CC[C@H]1c1ccc(Cl)cc1`, the inhibition is 23.8% (inactive). In addition, under setting [1], the inhibition was 2.15%.

In the case of `Cc1ccccc1S(=O)(=O)N1[C@@H](c2ccccc2)C(C(=O)O)=CC[C@H]1c1ccc(Cl)cc1`, the inhibition is 12.8% (inactive).

For the compound `Cc1ccc([C@H]2C(C(=O)O)=CC[C@@H](c3ccc(C)cc3)N2S(=O)(=O)c2ccccc2C)cc1`, the inhibition is 13.7% (inactive).
